# Test results from publication PMC7862700, “An all-to-all approach to the identification of sequence-specific readers for epigenetic DNA modifications on cytosine”.
# How the values were obtained:
# Experiment in all cases: DAPPL (digital affinity profiling via proximity ligation, sequencing); 10 mM Tris-HCl pH 7.5, 50 mM NaCl, 1 mM DTT, 4% glycerol, room temperature, 30 min; GST-TFs on glutathione beads, 16-mer random dsDNA library, 0.1% formaldehyde crosslink after washing; high values mean tight binding
# FEV = target: T1, FEV (Homo sapiens, UniProt Q99581 1-238); settings: protein: recombinant; tags: N-terminal GST; dsDNA, one strand shown
# T1 sequence: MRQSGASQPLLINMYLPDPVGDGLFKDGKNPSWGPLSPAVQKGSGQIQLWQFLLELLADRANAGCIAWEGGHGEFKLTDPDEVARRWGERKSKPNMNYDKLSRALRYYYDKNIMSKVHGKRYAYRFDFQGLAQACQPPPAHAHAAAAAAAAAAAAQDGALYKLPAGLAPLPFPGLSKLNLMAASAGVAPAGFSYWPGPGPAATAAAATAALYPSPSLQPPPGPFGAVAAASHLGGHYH
# Outline: (§1)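 Sequencing on an Illumina NextSeq500 followed washing, crosslinking with 0.1% formaldehyde, proximity ligation (BsaI/T4 ligase, 1 h, 37 °C) and PCR amplification of pools that had been incubated for 30 min at room temperature with 200 nmole of a random double-stranded 16-mer DNA library in Tris/NaCl/DTT/glycerol buffer. Each pool held DNA-barcoded human transcription factors, expressed in yeast as GST fusions and captured on glutathione beads, plus a tag-only sample. Binding signal is a hexamer's read frequency for a factor divided by its frequency in the tag-only sample.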
# ETV5 = ETV5 (Homo sapiens, UniProt P41161 1-510); settings: protein: recombinant; tags: N-terminal GST; dsDNA, one strand shown
# Outline: as §1
# HSF1 = HSF1 (Homo sapiens, UniProt Q00613 1-529); settings: protein: recombinant; tags: N-terminal GST; chain copies: 3; dsDNA, one strand shown
# Outline: as §1
# SPIC = target: T2, SPIC (Homo sapiens, UniProt Q8N5J4 1-248); settings: protein: recombinant; tags: N-terminal GST; dsDNA, one strand shown
# T2 sequence: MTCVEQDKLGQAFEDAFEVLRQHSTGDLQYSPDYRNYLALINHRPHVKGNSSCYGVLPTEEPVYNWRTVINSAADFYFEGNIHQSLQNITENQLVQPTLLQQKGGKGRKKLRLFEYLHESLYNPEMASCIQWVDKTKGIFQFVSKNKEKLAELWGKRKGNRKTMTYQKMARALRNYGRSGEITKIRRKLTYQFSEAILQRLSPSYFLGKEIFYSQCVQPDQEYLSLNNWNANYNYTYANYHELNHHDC
# Outline: as §1
# ELF4 = ELF4 (Homo sapiens, UniProt Q99607 1-663); settings: protein: recombinant; tags: N-terminal GST; dsDNA, one strand shown
# Outline: as §1
# ELK4 = target: T3, ELK4 (Homo sapiens, UniProt P28324-2 1-405); settings: protein: recombinant; tags: N-terminal GST; dsDNA, one strand shown
# T3 sequence: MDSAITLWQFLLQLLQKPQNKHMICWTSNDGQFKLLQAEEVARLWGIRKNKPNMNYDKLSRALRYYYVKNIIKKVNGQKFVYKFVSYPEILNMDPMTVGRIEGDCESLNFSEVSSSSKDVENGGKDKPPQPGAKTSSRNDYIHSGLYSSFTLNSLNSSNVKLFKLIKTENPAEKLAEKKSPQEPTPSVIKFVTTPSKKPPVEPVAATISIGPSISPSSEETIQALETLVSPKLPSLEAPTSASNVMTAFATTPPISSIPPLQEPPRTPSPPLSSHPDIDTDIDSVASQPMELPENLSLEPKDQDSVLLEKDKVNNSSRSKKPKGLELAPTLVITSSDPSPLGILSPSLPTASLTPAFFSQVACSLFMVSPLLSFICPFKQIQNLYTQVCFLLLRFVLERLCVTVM
# Outline: as §1
# ETV2 = target: T4, ETV2 (Homo sapiens, UniProt O00321 1-342); settings: protein: recombinant; tags: N-terminal GST; dsDNA, one strand shown
# T4 sequence: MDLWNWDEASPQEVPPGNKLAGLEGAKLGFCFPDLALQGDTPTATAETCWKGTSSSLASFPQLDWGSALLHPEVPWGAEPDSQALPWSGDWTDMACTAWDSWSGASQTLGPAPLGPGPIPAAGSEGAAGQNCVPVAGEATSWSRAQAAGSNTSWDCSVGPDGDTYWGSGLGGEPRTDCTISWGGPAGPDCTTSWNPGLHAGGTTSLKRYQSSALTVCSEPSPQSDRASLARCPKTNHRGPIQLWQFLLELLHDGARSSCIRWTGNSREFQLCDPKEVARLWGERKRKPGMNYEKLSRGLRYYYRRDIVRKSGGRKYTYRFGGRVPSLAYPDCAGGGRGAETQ
# Outline: as §1
# ELF3 = target: T5, ELF3 (Homo sapiens, UniProt P78545 1-371); settings: protein: recombinant; tags: N-terminal GST; dsDNA, one strand shown
# T5 sequence: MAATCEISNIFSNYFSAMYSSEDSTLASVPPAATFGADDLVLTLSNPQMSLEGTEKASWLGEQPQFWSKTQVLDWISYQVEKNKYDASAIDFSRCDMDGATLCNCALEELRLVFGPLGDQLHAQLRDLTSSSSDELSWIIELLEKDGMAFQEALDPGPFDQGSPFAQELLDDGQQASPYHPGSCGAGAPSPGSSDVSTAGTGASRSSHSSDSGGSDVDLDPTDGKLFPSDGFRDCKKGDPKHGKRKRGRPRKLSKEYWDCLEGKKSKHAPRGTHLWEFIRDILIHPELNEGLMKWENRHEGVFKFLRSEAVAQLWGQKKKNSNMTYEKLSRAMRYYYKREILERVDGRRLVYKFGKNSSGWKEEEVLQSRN
# Outline: as §1
# CRX = CRX (Homo sapiens, UniProt O43186 1-299); settings: protein: recombinant; tags: N-terminal GST; dsDNA, one strand shown
# Outline: as §1
# ETV1 = ETV1 (Homo sapiens, UniProt P50549 1-477); settings: protein: recombinant; tags: N-terminal GST; dsDNA, one strand shown
# Outline: as §1
# ERF = target: T6, ERF (Homo sapiens, UniProt P50548 1-548); settings: protein: recombinant; tags: N-terminal GST; dsDNA, one strand shown
# T6 sequence: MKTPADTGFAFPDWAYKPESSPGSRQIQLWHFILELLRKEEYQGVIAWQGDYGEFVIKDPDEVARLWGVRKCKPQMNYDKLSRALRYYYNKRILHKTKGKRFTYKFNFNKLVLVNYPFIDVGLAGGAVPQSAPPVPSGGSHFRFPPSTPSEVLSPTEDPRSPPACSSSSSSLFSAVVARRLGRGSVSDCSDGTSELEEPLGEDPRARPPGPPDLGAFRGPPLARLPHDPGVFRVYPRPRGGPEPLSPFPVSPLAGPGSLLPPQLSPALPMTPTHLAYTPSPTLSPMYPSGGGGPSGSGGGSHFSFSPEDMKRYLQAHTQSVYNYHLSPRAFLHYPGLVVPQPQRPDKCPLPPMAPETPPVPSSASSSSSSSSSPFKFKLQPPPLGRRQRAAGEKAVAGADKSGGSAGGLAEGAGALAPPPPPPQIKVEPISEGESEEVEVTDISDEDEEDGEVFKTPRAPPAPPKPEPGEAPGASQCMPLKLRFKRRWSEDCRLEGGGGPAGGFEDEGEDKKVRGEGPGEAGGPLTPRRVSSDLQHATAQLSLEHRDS
# Outline: as §1
# ETV6 = ETV6 (Homo sapiens, UniProt P41212 1-452); settings: protein: recombinant; tags: N-terminal GST; dsDNA, one strand shown
# Outline: as §1
# ETV3L = target: T7, ETV3L (Homo sapiens, UniProt Q6ZN32 1-361); settings: protein: recombinant; tags: N-terminal GST; dsDNA, one strand shown
# T7 sequence: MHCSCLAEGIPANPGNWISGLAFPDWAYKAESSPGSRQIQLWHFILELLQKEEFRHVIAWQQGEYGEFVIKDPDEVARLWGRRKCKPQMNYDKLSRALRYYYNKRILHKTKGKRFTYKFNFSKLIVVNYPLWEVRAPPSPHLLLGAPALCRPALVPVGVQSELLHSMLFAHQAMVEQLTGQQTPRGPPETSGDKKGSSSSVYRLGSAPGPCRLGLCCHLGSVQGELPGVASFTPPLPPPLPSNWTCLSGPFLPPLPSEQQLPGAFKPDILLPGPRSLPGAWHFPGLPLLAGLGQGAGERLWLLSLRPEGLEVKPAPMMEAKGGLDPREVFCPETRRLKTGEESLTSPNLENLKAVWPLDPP
# Outline: as §1
# ETS2 = target: T8, ETS2 (Homo sapiens, UniProt P15036 1-469); settings: protein: recombinant; tags: N-terminal GST; dsDNA, one strand shown
# T8 sequence: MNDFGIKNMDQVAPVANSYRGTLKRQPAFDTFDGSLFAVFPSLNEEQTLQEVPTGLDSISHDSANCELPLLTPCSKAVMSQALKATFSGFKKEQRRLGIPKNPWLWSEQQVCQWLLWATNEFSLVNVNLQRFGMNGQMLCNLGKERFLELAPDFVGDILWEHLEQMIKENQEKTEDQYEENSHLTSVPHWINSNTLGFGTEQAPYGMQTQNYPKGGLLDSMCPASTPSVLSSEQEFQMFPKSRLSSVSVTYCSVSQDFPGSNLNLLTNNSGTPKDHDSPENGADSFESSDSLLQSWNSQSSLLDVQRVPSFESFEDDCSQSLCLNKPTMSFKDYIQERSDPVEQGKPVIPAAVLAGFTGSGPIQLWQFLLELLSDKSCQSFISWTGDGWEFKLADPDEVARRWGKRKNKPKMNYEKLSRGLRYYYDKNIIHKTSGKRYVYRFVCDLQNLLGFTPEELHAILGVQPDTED
# Outline: as §1
# SPDEF = target: T9, SPDEF (Homo sapiens, UniProt O95238 1-335); settings: protein: recombinant; tags: N-terminal GST; dsDNA, one strand shown
# T9 sequence: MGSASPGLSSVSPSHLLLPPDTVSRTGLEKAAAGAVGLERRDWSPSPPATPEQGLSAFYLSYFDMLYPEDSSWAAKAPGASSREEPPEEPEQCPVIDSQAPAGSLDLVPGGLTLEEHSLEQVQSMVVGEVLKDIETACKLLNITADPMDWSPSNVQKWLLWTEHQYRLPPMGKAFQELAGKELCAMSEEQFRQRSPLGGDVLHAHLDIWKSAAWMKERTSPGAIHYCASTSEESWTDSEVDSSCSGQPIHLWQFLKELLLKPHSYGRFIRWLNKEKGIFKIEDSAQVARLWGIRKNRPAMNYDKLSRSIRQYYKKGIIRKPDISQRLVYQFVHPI
# Outline: as §1
# ETV7 = target: T10, ETV7 (Homo sapiens, UniProt Q9Y603 1-341); settings: protein: recombinant; tags: N-terminal GST; dsDNA, one strand shown
# T10 sequence: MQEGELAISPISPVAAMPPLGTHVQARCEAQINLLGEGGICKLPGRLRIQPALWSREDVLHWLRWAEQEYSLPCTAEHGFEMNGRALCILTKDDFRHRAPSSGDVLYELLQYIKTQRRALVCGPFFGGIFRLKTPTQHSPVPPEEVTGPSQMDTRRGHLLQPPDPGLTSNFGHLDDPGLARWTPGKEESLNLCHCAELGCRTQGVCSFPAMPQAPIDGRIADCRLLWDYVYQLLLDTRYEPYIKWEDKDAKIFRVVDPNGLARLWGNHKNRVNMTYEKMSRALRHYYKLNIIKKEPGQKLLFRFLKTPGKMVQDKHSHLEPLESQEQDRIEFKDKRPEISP
# Outline: as §1
# ELF5 = target: T11, ELF5 (Homo sapiens, UniProt Q9UKW6-2 1-255); settings: protein: recombinant; tags: N-terminal GST; dsDNA, one strand shown
# T11 sequence: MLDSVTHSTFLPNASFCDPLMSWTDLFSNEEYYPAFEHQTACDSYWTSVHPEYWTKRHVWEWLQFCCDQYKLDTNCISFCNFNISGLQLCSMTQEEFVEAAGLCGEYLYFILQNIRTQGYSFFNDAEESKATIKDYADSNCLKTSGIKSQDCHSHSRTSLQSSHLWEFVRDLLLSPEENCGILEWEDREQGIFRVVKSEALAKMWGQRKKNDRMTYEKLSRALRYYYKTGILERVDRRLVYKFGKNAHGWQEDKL
# Outline: as §1
# ETV3 = target: T12, ETV3 (Homo sapiens, UniProt P41162-2 1-143); settings: protein: recombinant; tags: N-terminal GST; dsDNA, one strand shown
# T12 sequence: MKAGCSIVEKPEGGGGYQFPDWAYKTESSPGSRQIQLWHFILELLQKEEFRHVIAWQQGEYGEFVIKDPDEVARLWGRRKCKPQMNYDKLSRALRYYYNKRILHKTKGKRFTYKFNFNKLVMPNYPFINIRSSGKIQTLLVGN
# Outline: as §1
# Sequence of ETV5 (P41161 whole entry): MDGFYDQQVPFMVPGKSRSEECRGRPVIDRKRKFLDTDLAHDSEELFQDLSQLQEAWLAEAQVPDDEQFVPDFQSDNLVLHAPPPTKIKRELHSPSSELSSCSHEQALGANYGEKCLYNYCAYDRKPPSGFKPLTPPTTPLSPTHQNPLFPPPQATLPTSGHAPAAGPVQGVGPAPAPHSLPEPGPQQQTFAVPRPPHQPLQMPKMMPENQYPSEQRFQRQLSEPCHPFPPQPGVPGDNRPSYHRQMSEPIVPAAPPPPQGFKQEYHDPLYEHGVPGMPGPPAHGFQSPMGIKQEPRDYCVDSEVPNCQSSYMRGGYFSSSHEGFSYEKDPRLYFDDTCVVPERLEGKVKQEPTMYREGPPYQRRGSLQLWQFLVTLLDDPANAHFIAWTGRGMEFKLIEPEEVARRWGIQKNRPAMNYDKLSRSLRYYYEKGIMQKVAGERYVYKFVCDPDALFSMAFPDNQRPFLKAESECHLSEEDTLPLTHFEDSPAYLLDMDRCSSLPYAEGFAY
# Sequence of HSF1 (Q00613 whole entry): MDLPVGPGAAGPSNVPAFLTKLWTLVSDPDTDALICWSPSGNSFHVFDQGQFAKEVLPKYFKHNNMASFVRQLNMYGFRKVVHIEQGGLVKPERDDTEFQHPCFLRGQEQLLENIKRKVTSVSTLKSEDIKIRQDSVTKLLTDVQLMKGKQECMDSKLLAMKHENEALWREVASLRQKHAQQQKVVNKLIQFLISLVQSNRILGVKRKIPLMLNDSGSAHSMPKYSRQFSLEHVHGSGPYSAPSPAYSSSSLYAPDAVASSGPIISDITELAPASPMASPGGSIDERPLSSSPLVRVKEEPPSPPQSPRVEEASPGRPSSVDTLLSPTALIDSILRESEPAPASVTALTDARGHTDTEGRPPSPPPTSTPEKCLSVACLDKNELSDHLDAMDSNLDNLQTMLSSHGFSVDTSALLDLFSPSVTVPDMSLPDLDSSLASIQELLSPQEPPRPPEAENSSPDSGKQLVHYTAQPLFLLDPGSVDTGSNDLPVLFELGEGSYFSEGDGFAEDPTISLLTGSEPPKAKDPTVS
# Sequence of ETV1 (P50549 whole entry): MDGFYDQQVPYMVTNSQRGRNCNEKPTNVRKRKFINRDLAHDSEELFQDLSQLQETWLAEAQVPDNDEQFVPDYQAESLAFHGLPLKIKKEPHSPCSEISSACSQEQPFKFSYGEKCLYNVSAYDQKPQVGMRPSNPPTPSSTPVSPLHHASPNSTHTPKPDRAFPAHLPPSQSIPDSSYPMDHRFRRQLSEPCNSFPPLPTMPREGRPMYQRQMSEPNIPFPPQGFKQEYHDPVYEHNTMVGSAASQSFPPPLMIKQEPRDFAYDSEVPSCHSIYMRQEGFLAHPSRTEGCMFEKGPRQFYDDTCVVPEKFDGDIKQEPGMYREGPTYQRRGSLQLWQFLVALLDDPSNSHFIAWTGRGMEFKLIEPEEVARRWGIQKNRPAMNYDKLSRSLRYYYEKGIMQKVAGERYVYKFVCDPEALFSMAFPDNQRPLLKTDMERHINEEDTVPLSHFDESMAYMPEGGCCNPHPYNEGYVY
# Sequence of ELF4 (Q99607 whole entry): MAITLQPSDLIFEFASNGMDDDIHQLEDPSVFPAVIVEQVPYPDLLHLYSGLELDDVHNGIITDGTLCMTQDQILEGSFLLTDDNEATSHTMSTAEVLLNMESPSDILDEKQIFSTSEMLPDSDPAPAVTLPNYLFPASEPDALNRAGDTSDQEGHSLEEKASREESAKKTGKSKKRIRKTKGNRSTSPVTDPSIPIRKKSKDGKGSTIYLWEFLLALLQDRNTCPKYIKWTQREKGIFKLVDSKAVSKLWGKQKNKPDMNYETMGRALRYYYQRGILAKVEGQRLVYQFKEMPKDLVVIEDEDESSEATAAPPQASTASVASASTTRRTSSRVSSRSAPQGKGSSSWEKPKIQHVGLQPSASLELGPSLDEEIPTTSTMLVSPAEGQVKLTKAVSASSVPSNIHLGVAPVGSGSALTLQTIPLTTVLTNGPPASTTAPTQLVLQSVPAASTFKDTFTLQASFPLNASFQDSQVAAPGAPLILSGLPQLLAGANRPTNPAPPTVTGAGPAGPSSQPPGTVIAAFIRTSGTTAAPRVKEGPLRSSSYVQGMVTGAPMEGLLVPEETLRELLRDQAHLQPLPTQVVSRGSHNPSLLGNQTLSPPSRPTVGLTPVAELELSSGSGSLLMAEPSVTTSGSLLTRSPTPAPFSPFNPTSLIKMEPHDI
# Sequence of ETV6 (P41212 whole entry): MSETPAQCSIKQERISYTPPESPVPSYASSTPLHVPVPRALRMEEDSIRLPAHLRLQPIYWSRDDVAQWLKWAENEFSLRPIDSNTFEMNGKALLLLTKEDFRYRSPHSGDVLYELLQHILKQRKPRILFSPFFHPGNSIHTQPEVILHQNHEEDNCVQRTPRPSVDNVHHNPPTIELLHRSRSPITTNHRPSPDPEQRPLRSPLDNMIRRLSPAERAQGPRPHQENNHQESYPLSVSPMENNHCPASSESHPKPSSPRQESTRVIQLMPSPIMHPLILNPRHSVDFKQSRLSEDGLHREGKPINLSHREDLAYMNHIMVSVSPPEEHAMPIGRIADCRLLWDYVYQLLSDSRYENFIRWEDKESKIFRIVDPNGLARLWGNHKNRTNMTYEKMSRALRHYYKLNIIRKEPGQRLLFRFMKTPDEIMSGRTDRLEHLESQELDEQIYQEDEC
# Sequence of CRX (O43186 whole entry): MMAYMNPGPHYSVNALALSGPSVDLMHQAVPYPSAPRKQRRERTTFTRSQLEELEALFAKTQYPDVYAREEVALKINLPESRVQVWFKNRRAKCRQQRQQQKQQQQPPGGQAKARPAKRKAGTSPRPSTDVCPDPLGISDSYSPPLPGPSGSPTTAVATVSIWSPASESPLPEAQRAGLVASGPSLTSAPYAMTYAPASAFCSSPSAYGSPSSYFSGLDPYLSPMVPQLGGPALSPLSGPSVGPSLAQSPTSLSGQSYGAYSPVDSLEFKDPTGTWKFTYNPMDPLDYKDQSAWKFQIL
Sequence,binding signal (FEV),binding signal (ETV5),binding signal (HSF1),binding signal (SPIC),binding signal (ELF4),binding signal (ELK4),binding signal (ETV2),binding signal (ELF3),binding signal (CRX),binding signal (ETV1),binding signal (ERF),binding signal (ETV6),binding signal (ETV3L),binding signal (ETS2),binding signal (SPDEF),binding signal (ETV7),binding signal (ELF5),binding signal (ETV3)
TGAGCT,"1.09 fold enrichment (6-mer frequency, TF over GST control)","1.07 fold enrichment (6-mer frequency, TF over GST control)","1.06 fold enrichment (6-mer frequency, TF over GST control)","1.03 fold enrichment (6-mer frequency, TF over GST control)","1.1 fold enrichment (6-mer frequency, TF over GST control)","1.17 fold enrichment (6-mer frequency, TF over GST control)","1.19 fold enrichment (6-mer frequency, TF over GST control)","1.23 fold enrichment (6-mer frequency, TF over GST control)","1.35 fold enrichment (6-mer frequency, TF over GST control)","1.09 fold enrichment (6-mer frequency, TF over GST control)","1.05 fold enrichment (6-mer frequency, TF over GST control)","1.05 fold enrichment (6-mer frequency, TF over GST control)",,,,,,
TGTCTC,"1.22 fold enrichment (6-mer frequency, TF over GST control)","1.33 fold enrichment (6-mer frequency, TF over GST control)","1.01 fold enrichment (6-mer frequency, TF over GST control)","1.11 fold enrichment (6-mer frequency, TF over GST control)","1.36 fold enrichment (6-mer frequency, TF over GST control)","1.11 fold enrichment (6-mer frequency, TF over GST control)","1.26 fold enrichment (6-mer frequency, TF over GST control)","1.18 fold enrichment (6-mer frequency, TF over GST control)",,"1.22 fold enrichment (6-mer frequency, TF over GST control)","1.2 fold enrichment (6-mer frequency, TF over GST control)","1.22 fold enrichment (6-mer frequency, TF over GST control)","1.3 fold enrichment (6-mer frequency, TF over GST control)","1.26 fold enrichment (6-mer frequency, TF over GST control)","1.33 fold enrichment (6-mer frequency, TF over GST control)","1.16 fold enrichment (6-mer frequency, TF over GST control)","1.26 fold enrichment (6-mer frequency, TF over GST control)","1.21 fold enrichment (6-mer frequency, TF over GST control)"
